# Screens deposited in PubChem BioAssay by National Center for Advancing Translational Sciences (NCATS).
# KB-V1 MDR tox: qHTS assay for MDR1-selective chemotherapeutics: Primary screen using the drug-selected MDR subline cells KB-V1. 400,000 compounds, 3.4% hits. KB-V1 MDR cells viability, CellTiter-Glo, 72 h. Potency, µM (highest dose often 46.1 µM), hits mostly cytotoxic; further: on the % scale 0 is the no-effect control and ±100 the full control effect; nearly all actives have a fitted effect of over 60% in size
#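 Potencies derive from concentration-effect curves fitted to normalized luminescence (CellTiter-Glo) of KB-V1 cells treated for 72 h at 37 degrees C in phenol-red-free DMEM containing 10% FBS.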
# KB-3-1 cytotox: qHTS assay for MDR1-selective chemotherapeutics: Primary screen using the parental adenocarcinoma cell KB-3-1; Potency, µM (top dose mostly 46.1 µM), most hits filed as cytotoxic; 400,000 compounds, 1.4% hits; AID 1347075, 2019; KB-3-1 viability, CellTiter-Glo ATP luminescence, 72 h; further: on the % scale 0 is the no-effect control and ±100 the full control effect; nearly all actives have a fitted effect of over 60% in size
#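 Parental KB-3-1 adenocarcinoma cells in phenol-red-free DMEM with 10% FBS were pin-treated with compounds at several concentrations, incubated 72 h at 37 °C, and viability read by CellTiter-Glo luminescence; concentration-effect curves were fitted after normalization.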
# TSG101-PTAP inh: qHTS Assay for Iinhibitors of HIV-1 Budding by Blocking the Interaction of PTAP/TSG101; Tumor susceptibility gene 101 protein (Homo sapiens), Q99816; Fluorescence polarization, FITC-PTAP peptide / Tsg101 binding; Potency, µM (doses to about 115 µM), for inactives: at the top dose activity change, negative = inhibition, actives largely listed as inhibitors; 340,000 tested, under 10 active; active means well fitted inhibition curve with a large enough effect in the main read-out, with a control signal flat, not every such curve was filed as active; inconclusive means small, poorly fitted or top-dose-only effect, or effect the other way, or a change in a side signal; inactive means no such curve, though single readings can be large or run the other way; further: % of control where 0% means no effect
# Target sequence (Q99816 whole entry, looked up): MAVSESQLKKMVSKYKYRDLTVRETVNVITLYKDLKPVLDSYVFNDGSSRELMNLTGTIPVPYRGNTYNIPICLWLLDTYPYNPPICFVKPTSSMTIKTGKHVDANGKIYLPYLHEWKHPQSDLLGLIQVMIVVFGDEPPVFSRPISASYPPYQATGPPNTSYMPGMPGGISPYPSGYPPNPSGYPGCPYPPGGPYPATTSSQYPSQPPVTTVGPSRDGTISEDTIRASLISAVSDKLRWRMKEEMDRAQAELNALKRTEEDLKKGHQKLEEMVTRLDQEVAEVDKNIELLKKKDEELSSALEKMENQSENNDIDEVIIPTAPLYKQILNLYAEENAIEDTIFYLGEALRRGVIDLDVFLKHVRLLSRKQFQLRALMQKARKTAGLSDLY
#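 Fluorescence anisotropy tracks displacement of a FITC-tagged PTAP peptide (50 nM) from the Tsg101 binding domain (10 uM), following a 20 min room-temperature incubation at pH 7.5.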
# SW480 rerep: A quantitative high throughput screen for small molecules that induce DNA re-replication in SW480 colon adenocarcinoma cells; 340,000 compounds, 1.8% hits; SW480 DNA re-replication, Hoechst DNA content imaging, 48 h; AID 624297, 2012; Potency, µM (top dose mostly 46.1 µM), for inactives: top-dose re-replication activation, most hits filed as activators; further: % of control where 0% means no effect; nearly all actives have a fitted effect of over 55% in size
#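 SW480 cells exposed to compounds for 48 hr at 37 C, 5% CO2, then Hoechst-stained 40 min. Nuclear DNA content imaged by fluorescence scanning (405 nm excitation, 500-530 nm emission); re-replication scored as increased high-intensity nuclei.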
# MCF10A rereplic: A quantitative high throughput screen for small molecules that induce DNA re-replication in MCF 10a normal breast cells | MCF 10A DNA re-replication, Hoechst nuclear intensity, 48 h | Potency, µM (top dose mostly 46.1 µM), without a hit: top-dose activity, positive = re-replication, usual class: activators | 350,000 compounds, 2.9% hits | AID 624296, 2012; further: % of control where 0% means no effect; nearly all actives have a fitted effect of over 50% in size
# PINK1 expr mod: A Quantitative High throughput Screen to Identify Chemical Modulators of PINK1 Expression; PINK1 immunofluorescence, high-content cytometry, 24 h; Potency, µM (doses to about 76.6 µM), inactives show at the highest dose activation (PINK1 increase), usual class: activators; 410,000 compounds, 0.2% hits; AID 624263, 2012; active means well fitted activation curve with a large enough effect; inconclusive means small, poorly fitted or top-dose-only effect; cell line not stated here; further: % of control where 0% means no effect; nearly all actives have a fitted effect of over 65% in size
#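 Readout is PINK1 immunofluorescence, quantified alongside mitochondrial, cell and nuclear markers by laser-scanning microplate cytometry. Cells from a stable line were exposed to compound titrations (5 concentrations) for 24 hours, with CCCP controls.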
# The depositor's hits bear a star; i = inactive; ? = inconclusive; nt = no result shown; [ ] = another dose, or the depositor's remark. Sampled rows, rich in hits. Any-hit rate of the full collection: about 6.8%. Unless noted, the call rests on the fitted dose curve; in most records, active means well fitted curve in the direction sought with a large enough effect; inconclusive means small, poorly fitted or top-dose-only effect, or another doubt; inactive means no such curve, though single readings can be large; an effect the other way counts as inactive or inconclusive. Potency means the concentration at half of the fitted maximal effect.
SMILES,KB-V1 MDR tox,KB-3-1 cytotox,TSG101-PTAP inh,SW480 rerep,MCF10A rereplic,PINK1 expr mod
CCCCN(CC)S(=O)(=O)c1ccc(C(=O)N(CCCN(C)C)c2nc3cc(C)cc(C)c3s2)cc1,26µM*,?,-3%,-43%,0%,3%
Cc1ccccc1NC(=O)Cn1c(=O)n(CCC(=O)NCc2ccc3c(c2)OCO3)c(=O)c2sccc21,nt,nt,nt,nt,nt,0%
O=C1CCC(/C=C/c2ccccc2)=NN1Cc1ccccc1,i,i,-6%,-7%,0%,0%
O=[N+]([O-])c1ccc(Sc2ccncn2)c([N+](=O)[O-])c1,?,12µM*,nt,nt,nt,-1%
O=C(Cc1ccc(-c2ccccc2)cc1)NCc1cccnc1,?,15µM*,-2%,23µM*,12µM*,13%
COc1cc(/C=N/OCC(=O)Nc2cc(C)cc(C)c2)ccc1OCc1ccc(Cl)cc1,21µM*,?,5%,nt,20%,-2%
Cc1nc(N2N=C3/C(=C/c4ccc(F)cc4)CCCC3C2c2ccc(F)cc2)sc1C(=O)N(C)C (stereo not given),21µM*,?,0%,?,29%,8%
Cc1cc(NC(=O)Nc2ccc(F)cc2F)n(C)n1,i,?,-5%,3%,?,-1%
ClC(Cl)(c1nnnn1-c1ccccc1)c1nnnn1-c1ccccc1,i,i,-3%,13µM*,?,-2%
CCc1ccc(C(=O)CC2(O)C(=O)N(Cc3ccc(C)cc3)c3ccccc32)cc1 (stereo not given),nt,nt,nt,nt,nt,2%
CCn1nnc2cc(C(=O)Nc3cccc(C)c3C)ccc21,?,?,nt,nt,nt,13%
O=C(NCc1cccnc1)c1cc(-c2ccccc2)on1,?,i,-2%,-4%,0%,-1%[38.3 µM]
Cc1ccc(-n2c(C)nnc2SCC(=O)N2CCc3ccccc3C2)cc1C,9.2µM*,i,-14%,-4%,-1%,-2%
COc1cccc(CN2C(=O)CCC2(C)C(=O)NC2CCCCC2)c1 (stereo not given),i,i,1%,-2%,19%,6%
Cc1nn(C)c(C(=O)NC2C3CC4CC(C3)CC2C4)c1Cl (stereo not given),i,i,0%,23µM*,15%,8%
COc1cc2c(cc1OC)C(c1cccs1)N(C(=O)c1cccnc1)CC2 (stereo not given),?,5.8µM*,-1%,5.2µM*,?,-2%
CC(C)(C)C(=O)Nc1nnc(SCc2cccc(F)c2)s1,i,i,-3%,-10%,0.65µM*,3%
O=C(NC1CCCCC1)C1CCCN(c2nnnn2-c2ccccc2)C1 (stereo not given),16µM*,i,-8%,-3%,4%,1%[38.3 µM]
COc1ccc(N2CCN(C(=O)c3ccc(-n4nc(C)cc4C)cc3)CC2)cc1,16µM*,i,-3%,1%,4%,1%[38.3 µM]
CCOc1ccc(NCc2nnc(SCc3ccc(Cl)cc3)n2-c2ccccc2)cc1,4.6µM*,?,-1%,25%,?,?
COc1ccc(-n2ccc(-c3sc(NCc4cc(OC)c5c(c4)OCO5)nc3C)n2)cc1,nt,nt,nt,nt,nt,0%
O=C(NC1CCS(=O)(=O)C1)c1cc2c(=O)n3ccccc3nc2n1Cc1ccccc1 (stereo not given),i,i,nt,nt,nt,-1%
Cc1cc(C(=O)CSc2nncs2)c(C)n1-c1ccc2c(c1)OCO2,16µM*,i,-13%,-3%,-14%,nt
Cc1c(C(=O)Nc2nonc2-c2ccc(F)cc2)oc2ccc(F)cc12,?,18µM*,-4%,5%,-1%,28µM*
Cn1nnnc1SCC(=O)Nc1cc(C(C)(C)C)nn1-c1ccccc1,i,i,-3%,-6%,0%,-2%
SMILES,KB-V1 MDR tox,KB-3-1 cytotox,TSG101-PTAP inh,SW480 rerep,MCF10A rereplic,PINK1 expr mod
CC(C)(C)C(=O)Nc1ccc2c(c1)C(=O)C(=O)c1ccccc1-2,nt,nt,nt,nt,nt,-1%
COc1ccc(/C=C\c2onc(C)c2S(=O)(=O)N2CCC(C(=O)Nc3ccc(C)cc3C)CC2)cc1,nt,nt,nt,nt,nt,1%
COCCNC(=O)C1CCN(C(=O)c2cc3sccc3n2Cc2ccc(Cl)cc2)CC1,nt,nt,nt,nt,nt,0%
CCN1CCc2nc3sc(C(=O)c4ccccc4)c(N)c3cc2C1,?,8.2µM*,nt,nt,nt,12%
Cc1ccc(CN=Cc2[nH]c3ccc(Br)c(Cl)c3c2O)cc1,i,i,7%,-9%,4%,11µM*
COc1ccc(C(CNC(=O)c2ccc(OCc3c(C)noc3C)cc2)N2CCCC2)cc1 (stereo not given),1.5µM*,?,0%,-5%,8%,2%
CC(C)C1N=C(c2ccc3c(c2)OCO3)CC(c2ccccc2O)N1 (stereo not given),?,?,-6%,?,21µM*,-4%
CCOC(=O)O[C@]1(C(=O)COC(=O)CC)CC[C@@H]2[C@@H]3CCC4=CC(=O)C=C[C@@]4(C)[C@H]3[C@H](O)C[C@]21C,nt,nt,nt,4%[20.6 µM],8%[20.6 µM],nt
Cc1ccc(-n2nc(C(=O)c3ccccc3)n3c(=O)c(Cc4ccccc4)nnc23)cc1,16µM*,i,-4%,5%,-4%,8%
COc1ccccc1-c1nc(SCC(=O)c2ccc(Cl)cc2)n[nH]1,i,?,nt,nt,nt,4%
CC(C)C(=O)Nc1cccc(COc2ccccc2CN(Cc2ccccc2)C(=O)OC(C)(C)C)c1,?,?,-10%,?,12µM*,1%
O=C(NCC(c1cccnc1)N1CCN(c2ccc(F)cc2)CC1)OCc1ccccc1 (stereo not given),?,i,-1%,4%,4%,1%
CC(=O)c1nn(-c2cccc(Br)c2)cc1C(=O)c1ccccc1,i,i,-4%,-7%,?,15%
CCC(C)(C)NC(=O)C(c1ccc(C)cc1)N(Cc1cccnc1)C(=O)c1csnn1 (stereo not given),i,i,-2%,-2%,1%,0%
NC(=NCCc1ccccc1)NS(=O)(=O)c1ccc(F)cc1,16µM*,i,0%,-8%,11%,0%
c1ccc2c(Nc3nc(N4CCOCC4)c4ccccc4n3)cccc2c1,?,?,-10%,?,18µM*,2%
COc1ccccc1C(CCNS(=O)(=O)c1ccc(C)cc1)c1ccco1 (stereo not given),?,i,-3%,-110%,13µM*,20%
CCOC(=O)c1cccc(NC(=O)CN(c2ccc(OC)cc2)S(=O)(=O)c2c(C)noc2C)c1,9.2µM*,i,1%,-2%,21%,0%
Cc1ccnc(SCCn2c(N3CCC(C)CC3)nc3c2c(=O)n(C)c(=O)n3C)n1,i,i,-9%,-3%,0%,?
Cc1ccc(NC(=O)c2ccc3c(c2)NC(=O)c2ccccc2S3)cc1,9.2µM*,6.5µM*,nt,nt,nt,10%
